Measured values as given in article PMC5540273 (PLoS ONE, 2017).

system: CDK7; conditions: concentration: 1 μM,replicates: in singlicate; n = 1
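Further: KINOMEscan kinase panel screen.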

Structure (SMILES)	%Inh [%]
O=C(Nc1cccc(C(F)(F)F)c1)c1cccc(Oc2ccc3nccn3n2)c1	0
O=c1[nH]cc(-c2ccc(O)cc2)c2sc(-c3ccncc3)cc12 [GSK1033723]	0
Cc1nnc(-c2ccc3occ(-c4ccc(S(C)=O)cc4)c3n2)o1 (stereo not shown)	0
Cl.Cl.NC[C@H](CC1CCCCC1)NC(=O)c1ccc(-c2ccnc3[nH]ccc23)s1 [GSK1581428]	94.6
CCNCC(Cc1ccccc1)NC(=O)c1cc(Br)c(-c2ccnc3[nH]ccc23)s1.Cl.Cl (stereo not shown) [GSK1383280]	24
COc1cc2nccc(Nc3ccc(Oc4ccccc4)cc3)c2cc1OC.Cl [GI261656]	0
O=C(NCC1CC1)c1ccc(-c2cc(C(=O)NC3CC3)ccc2F)cc1 [GW810445]	0
NC(=O)Nc1sc(-c2ccc(F)cc2)cc1C(N)=O [GW789449]	19
C[C@@H](Oc1cc(-n2cnc3cc(-c4ccncc4)ccc32)sc1C(N)=O)c1ccccc1Cl [GSK479719]	1
OCCn1cc(-c2cnc3nnn(Cc4ccc5ncccc5c4)c3n2)cn1	15
Cn1ccc2ncnc(Oc3ccc(NC(=O)Nc4cncc(C(F)(F)F)c4)c(Cl)c3)c21	0
COC(=O)c1cccc(NC(=O)NC2CCN(c3ccnc(NCc4ccc(F)cc4)n3)CC2)c1 [GSK1379860]	0
Cc1n[nH]c2cc(Nc3ccnc(Nc4cccc(CN5CCOCC5)c4)n3)ccc12 [GW682569]	0
